According to PubChem BioAssay (EPA / NIEHS):
Results filed as inconclusive are left out. Some structures have more than one record in an assay (separate samples or runs), and their calls can disagree. The source made the active and inactive calls. How the source made its calls: active means hit-call score of the fitted dose curve at least 0.9, where 1 is the maximum; inconclusive means response in the unintended direction; inactive means score below 0.9.

What follows are molecules tested against Estrogen receptor beta (Homo sapiens) (UniProt Q92731) (assay: OT_ER_ERbERb_0480: Odyssey Thera (OT) 8-hour HEK293T Protein-Complementation Assay for Estrogen Receptor-beta/-beta Homodimer (AID 2283357)).
Sequence of Estrogen receptor beta (Homo sapiens) (Q92731 whole entry, looked up, the tested form may be a part): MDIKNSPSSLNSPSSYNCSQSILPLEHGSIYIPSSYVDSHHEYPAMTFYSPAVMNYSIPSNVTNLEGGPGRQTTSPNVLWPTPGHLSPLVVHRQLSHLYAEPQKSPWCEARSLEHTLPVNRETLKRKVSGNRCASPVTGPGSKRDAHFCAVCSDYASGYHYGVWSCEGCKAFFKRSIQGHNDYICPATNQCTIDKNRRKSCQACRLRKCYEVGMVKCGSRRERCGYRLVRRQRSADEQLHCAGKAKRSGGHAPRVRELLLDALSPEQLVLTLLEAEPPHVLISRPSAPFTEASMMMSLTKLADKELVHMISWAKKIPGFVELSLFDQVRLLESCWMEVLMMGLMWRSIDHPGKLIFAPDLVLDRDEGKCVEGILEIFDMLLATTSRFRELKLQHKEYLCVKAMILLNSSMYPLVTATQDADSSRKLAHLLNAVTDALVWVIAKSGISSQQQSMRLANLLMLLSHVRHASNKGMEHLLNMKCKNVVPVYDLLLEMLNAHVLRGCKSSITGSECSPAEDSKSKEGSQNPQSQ
Description: OT_ER_ERbERb_0480 is a cell-based assay that uses HEK293T, a human kidney cell line, with measurements taken at 8 hours after chemical dosing in a 384-well plate.OT_ER_ERbERb_0480 is one of one assay component(s) measured or calculated from the OT_ER_ERbERb_0480 assay. It is designed to make measurements of protein fragment complementation, a form of binding reporter, as detected with fluorescence intensity signals by Protein-fragment Complementation technology.Data from the assay component OT_ER_ERbERb_0480 was analyzed into 1 assay endpoint. This assay endpoint, OT_ER_ERbERb_0480, was analyzed in the positive analysis fitting direction relative to DMSO as the negative control and baseline of activity. Using a type of binding reporter, measures of receptor for gain-of-signal activity can be used to understand the binding at the pathway-level as they relate to the gene ESR2. Furthermore, this assay endpoint can be referred to as a primary readout, because the performed assay has only produced 1 assay endpoint. To generalize the intended target to other relatable targets, this assay endpoint is annotated to the nuclear receptor intended target family, where the subfamily is steroidal.
Protein-fragment complementation assay, or PCA, is a method for the identification and quantification of protein-protein interactions. In the PCA, the proteins of interest ("bait" and "prey") are each covalently linked to fragments of a third protein (e.g. DHFR, which acts as a "reporter"). Interaction between the bait and the prey proteins brings the fragments of the reporter protein in close proximity to allow them to form a functional reporter protein whose activity can be measured. The OT ER beta / ER beta assay is a homodimer PCA of the ligand binding domain (LBD; amino acids 310-547) of human ER beta stably expressed in HEK293T cells. […] Cells are fixed in 4 percent formaldehyde and stained with Draq5 (BioStatus) to identify cells prior to signal detection. Fluorescent signal in the basal state of the assay is very low and is primarily punctuate and cytoplasmic. Modulation of this assay is quantified as an increase in mean fluorescence intensity in the nucleus (for agonists) or in the nucleus and cytoplasm (antagonists) relative to vehicle controls, and can be quantified on a high content imaging device or a laser scanning cytometer. The latter instrument is favored for this assay because of the rapid mode of data acquisition, the ability to acquire data from the entire cell population in a well (as opposed to a fraction of the well on the high content devices) and the larger dynamic range typically achieved with this instrument. To assess sensitivity of the ER beta/ER beta LBD assay to ligand, cells were treated with the ER agonist 17- beta-estradiol (E2) in 10-point concentration- response format for 8 hours and monitored response on a laser scanning plate cytometer (Acumen eX3; TTP Lab Tech).

SMILES | AC50 | outcome
ClC1C(Cl)C(Cl)C(Cl)C(Cl)C1Cl (centres undefined) | 50 µM (active) | inactive
COP(=O)(OC)OC=C(Cl)Cl |  | inactive
N#CN |  | inactive
CCC(C)Nc1c([N+](=O)[O-])cc(C(C)(C)C)cc1[N+](=O)[O-] (centres undefined) |  | inactive
Oc1ccc(Cl)cc1Cc1ccccc1 | 12 µM (active) | 
CNC(=O)/C=C(\C)OP(=O)(OC)OC |  | inactive
Clc1ccccc1-c1nnc(-c2ccccc2Cl)nn1 |  | inactive
CC(C)N(C(=O)COc1nnc(C(F)(F)F)s1)c1ccc(F)cc1 |  | inactive
CCOC1Oc2ccc(OS(C)(=O)=O)cc2C1(C)C (centres undefined) |  | inactive
O=C(O)C(F)(F)C(F)(F)C(F)(F)C(F)(F)C(F)(F)C(F)(F)C(F)(F)F |  | inactive
CNC(=O)Oc1cccc(N=CN(C)C)c1 |  | inactive
O=C1c2ccccc2C(=O)N1SC(Cl)(Cl)Cl |  | inactive
COP(=S)(OC)Oc1ccc(SC)c(C)c1 |  | inactive
Oc1cc(Cl)ccc1Oc1ccc(Cl)cc1Cl |  | inactive
CC1(c2ccc(Oc3ccccc3)cc2)OC(=O)N(Nc2ccccc2)C1=O (centres undefined) |  | inactive
O=C(Nc1ccccc1)Nc1cnns1 |  | inactive
CCC(C)(NC(=O)c1cc(Cl)c(C)c(Cl)c1)C(=O)CCl (centres undefined) |  | inactive

SMILES | AC50 | outcome
CC(C)(C)C(O)/C(=C\c1ccc(Cl)cc1Cl)n1cncn1 (centres undefined) |  | inactive
COc1nn(CSP(=S)(OC)OC)c(=O)s1 |  | inactive
O=[N+]([O-])/N=C1\NCCN1Cc1ccc(Cl)nc1 |  | inactive
O=[N+]([O-])c1c(Cl)c(Cl)c(Cl)c(Cl)c1Cl |  | inactive
CCc1ccc(C(=O)NN(C(=O)c2cc(C)cc(C)c2)C(C)(C)C)cc1 |  | inactive
CNC(=O)CSP(=S)(OC)OC |  | inactive
CN1CSC(=S)N(C)C1 |  | inactive
O=C(O)CCCOc1ccc(Cl)cc1Cl |  | inactive
CC(C)(C)C(O)C(Oc1ccc(Cl)cc1)n1cncn1 (centres undefined) | 67.3 µM (active) | 
N#Cc1c(Cl)c(Cl)c(Cl)c(C#N)c1Cl |  | inactive
COP(=S)(OC)Oc1ccc([N+](=O)[O-])cc1 |  | inactive
OCCOc1ccccc1 |  | inactive
CNC(=O)Oc1ccccc1OC(C)C |  | inactive
C[C@H]1[C@H](c2ccc(Cl)cc2)SC(=O)N1C(=O)NC1CCCCC1 |  | inactive
O=C(NC(=O)c1c(F)cccc1F)Nc1ccc(OC(F)(F)C(F)OC(F)(F)F)c(Cl)c1 (centres undefined) |  | inactive
CCCN(CCOc1c(Cl)cc(Cl)cc1Cl)C(=O)n1ccnc1 |  | inactive
